# According to ChEMBL document CHEMBL3988442, “University of Dundee, Small-Polar-MMV Screening Library” (2021):
# Molecular target: AMP-activated protein kinase, AMPK (Homo sapiens) (UniProt P54646+O43741+P54619+Q9UGJ0+Q9Y478+Q13131+Q9UGI9)
# Test: AMP-dependent Kinase enzyme assay. An in vitro enzyme assay that detects ADP turnover that is directly proportional to AMPK activity. This uses naive AMPK that is activated during the assay with MK-8722
# Type: functional
# Design: scale not given: direction of the effect not stated beside the values
# Settings: 30 µM
row,SMILES,Percent Effect
1,COc1ccc(NC(=O)N2CCCC(CO)C2)c(C)c1 (stereo not given),-4.81%
2,CN(CCSc1nncn1C(C)(C)C)c1ccccc1,16.1%
3,O=C(Nc1ccccc1C(=O)NCCN1CCOCC1)c1ccco1,-3.24%
4,Cc1cc(N2CCC3(CCCN(CCO)C3=O)C2)nc2ccccc12 (stereo not given),9.84%
5,CS(=O)(=O)CCC(=O)Nc1ccsc1,-6.46%
6,Cc1nc(CN(C)S(=O)(=O)c2ccc(F)cc2Br)no1,1.76%
7,C[C@@H]1CN(S(=O)(=O)N2CCCCCC2)C[C@@]1(O)C1CCC1,-7.79%
8,CN(C)c1nc(N)nc(CN2CCC(c3nc4ccccc4o3)CC2)n1,-11.3%
9,CCc1cc(CNC(=O)c2cc(NC(=O)C(C)C)ccc2Cl)[nH]n1,0.911%
10,O=C(CCn1cncn1)NCCOc1cccc(Cl)c1,-7.83%
11,CN(c1ncc(S(N)(=O)=O)s1)C1CCC1,5.05%
12,CCn1cnnc1CNC(=O)N1CCOC(c2ccccc2Cl)C1 (stereo not given),0.771%
13,NS(=O)(=O)c1ccc(N2CCN(CCCc3cn[nH]c3)CC2)cc1,-5.73%
14,CCn1cc(-c2cc(C(=O)N3CCOCC3)c3cc(Cl)ccc3n2)cn1,11.8%
15,CS(=O)(=O)NCC1CCCN(Cc2ccccc2F)C1 (stereo not given),-6.5%
16,CCc1ccccc1Nc1noc2c1CN(C(=O)c1ccn(C)n1)CC2,-1.29%
17,Cc1cnc(Nc2cccc(C3CCCN3Cc3cn(C)nc3C)n2)s1 (stereo not given),21.4%
18,Cc1cc(=O)[nH]c(=O)n1Cc1ccccc1,1.77%
19,CCC(C)c1csc(NC(=O)c2sc(-c3nnc[nH]3)nc2C)n1 (stereo not given),12.2%
20,CN(C)CCNC(=O)CCC1CCN(C(=O)c2ccc(Cl)cc2O)CC1,9.06%

row,SMILES,Percent Effect
1,CC(c1ccncn1)N(C)S(=O)(=O)NCc1ccccc1 (stereo not given),-13.5%
2,Cc1cc(NC(=O)CO)nn1-c1ccc(Cl)cc1Cl,-3.56%
3,Cc1ccc(C)c(CN(CC(N)=O)C(C)C)c1,-8.2%
4,CC(C)c1cc(C2CCN(C(=O)Cn3nc4ccccc4n3)CC2)[nH]n1,13.1%
5,Cc1cc(S(=O)(=O)N(CCO)C2CC2)ccc1F,0.797%
6,CCS(=O)(=O)NCC(=O)NC1(C)CCc2ccccc2C1 (stereo not given),-3.96%
7,CN(Cc1ccc([S+](C)[O-])cc1)c1cncc(Br)c1 (stereo not given),13.9%
8,Cc1ncc(C(=O)N2CCOC(C(=O)N3CCCCCC3)C2)c(C)n1 (stereo not given),-3.31%
9,Cc1ccc(C)n1-c1ccsc1C(=O)NCC(=O)N1CCCC1,2.6%
10,Cc1cc(CNC(=O)NCCC(=O)N2CCCc3ccccc32)no1,-5.1%
11,CCN(C(=O)Cn1cc(NC(=O)C(C)(C)C)cn1)c1ccccc1,-3.26%
12,O=C(NCc1nnc2n1CCC2)c1cn(-c2ccccc2Br)nn1,12%
13,CC(=O)Nn1ccc2c(nnc3c(-c4ccc(F)cc4)cnn32)c1=O,10.3%
14,CCc1nc(N)nc(NCCC(=O)N2CCCC2)c1C,4.47%
15,CN1CSC[C@H]1C(=O)N1CCC(CCc2ccccc2)CC1,-1.47%
16,O=C(NC1CCN(c2ccccc2OC(F)F)C1)c1cccnc1 (stereo not given),-0.669%
17,CC(NCC(=O)NCC(=O)Nc1ccc(F)cc1)c1cccs1 (stereo not given),8.16%
18,CCN1CC2(CCN(CC3COCCO3)CC2)OC1=O (stereo not given),-1.21%
19,c1cnc(N2CCC(OCC3CCCCO3)CC2)nc1 (stereo not given),2.8%
20,CCOc1ccccc1CCC(=O)Nc1c(C)nn(C)c1C,8.9%
